In ChEMBL document CHEMBL4513216, “Probing the Open Global Health Chemical Diversity Library for Multistage-Active Starting Points for Next-Generation Antimalarials” (ACS Infect Dis, 2020):
Among all 65,000 compounds or so, about 2,100 (3.2%) showed an effect of 50% or more. The median lay at about -52%. This is one part of a sample in which strong results are shown more often than they occur.

tested on: Plasmodium falciparum; experiment: Screen against P. falciparum Asexual Blood Stage (ABS), at 5uM; format: functional, Dd2; conditions: tested at 5 uM

SMILES	INHIBITION
Cc1nnc(N2C[C@H]3OCC[C@H]3[C@H](C(=O)NCC3CC3)C2)s1	4.38%
O=C(c1ccco1)N1CCO[C@@H]2CN(CC3CC3)CC[C@@H]2C1	-65.2%
NCC1Cc2cc(F)cc(-c3cnccn3)c2O1 (stereo not given)	19.1%
COCc1ncc(CN2CC[C@@H](NC(=O)c3cccnc3)[C@H](O)C2)cn1	-35.5%
O=C(Cc1ccccc1Cl)NCCN1CCC(c2cccs2)CC1	63.6%
CC1CCN(c2nc3c(cnn3-c3ccccc3)c(=O)[nH]2)CC1	-6.59%
COc1cccc(CN2CCCC2c2cncc(Nc3nncs3)n2)c1 (stereo not given)	-8.54%
CN(C)c1ccccc1CN1CCCC(N2CCCC2=O)C1 (stereo not given)	-44.5%
COc1ccc(-c2cccc(-c3ccn(CCCN(C)C)n3)c2)nn1	-18.6%
CC(C)(CNC(=O)CCCOc1cccc(F)c1)C(N)=O	44.9%
Cn1cc(CN2CCCN(C(=O)c3cc(Cl)cn3C)CC2)cn1	-7.21%
CC(NC(=O)CN1CCN(c2ccncc2Cl)CC1)c1ccco1 (stereo not given)	-106%
CN(Cc1n[nH]c2c1CCCC2)c1nc2c(c(=O)[nH]1)CCNCC2	65.3%
CC(C)NC(=O)Nc1ccc(CNCc2ccc(OC(F)F)cc2)cc1	-97.1%
COCC1CC2(CCN(C(C)=O)CC2)CN1Cc1csc(C)n1 (stereo not given)	-7.46%
N#CCCN(C(=O)CN1CCCC1C1CCCCC1)c1ccccc1 (stereo not given)	52.2%
CCNC(=O)COc1cc(CC)c2c(C)nn(-c3ccc(C)cc3)c2n1	-21.1%
Cc1ccc(CN(Cc2cccnc2)C2CC(C)(C)NC(C)(C)C2)s1	69.6%
Cn1cnc2c1C(COCc1ccccc1)N(Cc1ccncc1)CC2 (stereo not given)	51.6%
CN(C[C@@H]1CCC[C@@H]2CN(c3ncccn3)C[C@@H]21)C1CC1	17.5%
O=c1cc(-c2cc(O)cc(CCC3CCCCN3)c2)cc[nH]1 (stereo not given)	0.568%
CC(C)Cc1noc(CN(C)c2ncccn2)n1	-64.8%
Cc1cc(NCC2CC(=O)Nc3ccccc32)nc(C)n1 (stereo not given)	-151%
Cc1ccc2nc(C3CCCN3Cc3csc(C)n3)[nH]c2c1 (stereo not given)	65.7%
Cc1ccoc1C(=O)N1CCCC(c2cc(C(F)(F)F)[nH]n2)C1 (stereo not given)	-127%
O=C(Cc1ccccn1)N1CCc2c(O)nc(-c3cnccn3)nc2C1	-157%
CC(C)c1nc(CN2CCCCC2Cn2cncn2)cs1 (stereo not given)	-30.9%

SMILES	INHIBITION
O=C(N1CCCCC1)N1CCN(CC(O)c2ccccc2)CC1 (stereo not given)	-4.34%
CCOc1ccccc1CNC1CCCN(Cc2noc(C)n2)C1 (stereo not given)	48.7%
CCn1ccnc1CN1CCN(CC(=O)NC2CCOCC2)CC1	-29%
CC(=O)N1CCCC(c2cccc(-n3ccnc3)n2)C1 (stereo not given)	-75.7%
CC(C)c1nc(C2CCCN2Cc2ccncc2Cl)no1 (stereo not given)	-53.3%
CN1CCCCC12CCN(C(=O)c1cccn1C)CC2	-27%
Cc1noc(C)c1CN1CC[C@@H](OCC2CC2)[C@@H](Cc2ccccc2)C1	26.2%
CN(C)Cc1ccnc(C2CCCN2Cc2ccc3ncccc3c2)n1 (stereo not given)	42%
CC(C)NC(=O)N1CCC2(CC1)C(=O)NCCN2Cc1ccccc1	-105%
COc1ccc(OC)c(-n2nnnc2SCC2CCCN(C)C2)c1 (stereo not given)	42.8%
OCC1(O)CCCN(Cc2ccccc2OCCc2ccccc2)CC1 (stereo not given)	65.1%
CN1CCOC(CNC(=O)C2(c3ccccc3)CCC2)C1 (stereo not given)	-66.7%
O=C(c1ccc(Cl)cc1)N1CCn2c(nn(-c3cccc(Cl)c3)c2=O)C1	-1.25%
CCc1c(C)nc2ccccc2c1N1CCC(NC(C)=O)CC1	24.4%
O=C(NCCn1ccnc1)c1ccn(-c2cccc(F)c2)n1	-1.32%
Oc1cc(-c2ccsc2)nc(C2CCN(Cc3cccnc3)CC2)n1	-96.9%
CCCNC(c1cccnc1)c1ccc(F)c(C)c1 (stereo not given)	57.9%
OCCN(CCO)Cc1ccc(Br)c2cccnc12	-26.05%
Cc1nc(NC2CCCCC2)cc(C2CCCNC2)n1 (stereo not given)	-0.566%
CCn1cc2c(n1)CN(Cc1sccc1C)CC2COCC1CC1 (stereo not given)	-6.58%
Cn1cc(-c2nc(C3CCN(CC4CC4)CC3)cc3c2ncn3C)cn1	-98.2%
COCCN(C)C(=O)Nc1ccc2c(ccn2CCOC)c1	-178%
COCCN1CCC2(CC1)CC(NCc1cncn1C)c1ccccc12 (stereo not given)	-18.1%
Cc1nc(Cc2ccccc2)nc2sc(C(=O)O)c(C)c12	-62.8%
COC(=O)c1ccc(S(=O)(=O)NCc2cccnc2N(C)C)cc1	-8.55%
Fc1ccc(CN2CCOCC3(CCN(Cc4nccs4)C3)C2)cc1 (stereo not given)	0.38%
O=C1CC[C@H]2CN(Cc3ccc(Cl)s3)CC[C@H]2N1CCc1c[nH]cn1	66.6%

SMILES	INHIBITION
O=C(c1ccco1)N1CCC12CCN(c1ncc(F)cn1)CC2	-79.7%
CNC(=O)CN1CCC(OCc2ccc(Cl)c(Cl)c2)CC1	-0.573%
O=C([C@H]1COC[C@H]2CN(C3CCCC3)C[C@H]21)N1CCCO1	-99.5%
CCN1CCCC(O)(c2nc(C)c(CCOc3ccc(F)cc3)s2)CC1 (stereo not given)	23.9%
CC(C)(C)c1nccc(N2CCC(OCCN3CCCCC3)C2)n1 (stereo not given)	62.5%
CC(C)c1nn(C)c(N(C)C)c1CNCc1cccnc1N(C)C	21%
Cc1noc(C)c1-c1cccc(C2CCN(S(=O)(=O)N(C)C)CC2)n1	-81.4%
CC(NCCn1cccn1)c1cc(F)ccc1F (stereo not given)	0.681%
COCCO[C@H]1CCN(Cc2cccnc2)[C@H]1Cc1cccnc1	3.22%
CNS(=O)(=O)c1cccc(C(C)NCc2ccc(F)c(F)c2)c1 (stereo not given)	11.1%
O=C(CN1CCOc2ccc(Cl)cc21)NCCCn1ccnc1	-30.7%
c1nc(CCNc2nc(C3CC3)nc3c2CCNCC3)c[nH]1	-79.3%
Cc1cc(N2C[C@H](C3CC3)[C@@H](N)C2)nc(N2CCCCC2)n1	56.4%
CC1(C)[C@@H]2CC=C(CN3CCCn4nc(C(=O)O)cc4C3)[C@H]1C2	-37.3%
Cc1cc(N(C)CCCn2cccn2)nc(N)n1	26.7%
OC(CNC1CCOCC1)c1cccc(OCc2ccccc2)c1 (stereo not given)	53.2%
CC(C)(C)c1csc(CCNC(=O)[C@H](c2ccccc2)n2cnnn2)n1	-92.7%
COc1cc(F)ccc1-c1ncccc1NC(=O)C(C)C	-81.8%
c1ccc(CN2CCc3c(COCC4CC4)cncc3C2)nc1	59.3%
O=C(NC1CC1)[C@@H]1CCO[C@@H]2CCN(CC3CCC3)C[C@@H]21	-89.4%
Cc1nc(OCC(=O)N2CCCC2)cc(-n2cccn2)n1	-111%
c1cncc(-c2noc(CNCC3CCCN3c3cccnn3)n2)c1 (stereo not given)	-92.3%
Cc1cccc(CN2CCC3(CCN(c4ncccn4)C3)C2=O)c1 (stereo not given)	-63.6%
Cc1[nH]c2ccc(Cl)cc2c1CCNc1ncnc2c1CCNC2	52%
Cn1nc2c(cc1=O)CN(CCOc1ccccc1C#N)CC2	0.73%
O=C(c1c[nH]c(=O)[nH]c1=O)N1CCCC(c2cnccn2)C1 (stereo not given)	-173%
CN(C(=O)CSc1ncc[nH]1)C1CC1	-11.8%

SMILES	INHIBITION
COc1cccc(CN2CCCC2c2cccc(F)c2)c1OC (stereo not given)	55.4%
CC(C)CNC(=O)C1(Cc2ccccc2-c2ccccc2)CCNC1 (stereo not given)	52%
CCOC(=O)N1CCN(C(=O)c2cc(OCC)c3ccoc3c2)CC1	-79%
CN(C)C(=O)CCNC(=O)Nc1sc2ccccc2c1Cl	-22.3%
CCN1CCN(c2ccc(F)cc2C(C)NCc2noc(C)n2)CC1 (stereo not given)	53.9%
COc1ccc(C(NCc2cccc(C#N)c2)C(C)C)cc1 (stereo not given)	-11.2%
Cc1ccccc1C(=O)N1Cc2c(Cn3ccnc3)nn(C)c2C1	-35.3%
O=C(O)c1cc(-c2ccncc2F)cc(S(=O)(=O)N2CCCCCC2)c1	-154%
c1cncc(COCc2n[nH]c3c2CN(Cc2ccco2)C3)c1	-89.3%
CC(C)(C(=O)NCC(N)=O)c1ccccc1F	-60.2%
Clc1ccc(C2(NCc3noc(C4CC4)n3)CCC2)cc1	16.7%
Cc1ccc(S(=O)(=O)N2CC[C@@H](O)C2)c(F)c1	-13.3%
CCN(CC)c1ccc2ccc(C(=O)NC3CC3)cn12	-34.9%
O=C1NCCCC12CCN(Cc1ccc(SC3CCCCC3)o1)C2 (stereo not given)	56.4%
COCCN1CCOCC12CCN(c1nccs1)CC2	-151%
Cc1ccc(OCC(O)CN2CCc3c(ncn3C3CC3)C2)cc1 (stereo not given)	-28.3%
CNC(=O)C1CCC2(CCN(c3nncs3)CC2)CO1 (stereo not given)	-79.1%
O=C1N(Cc2ccc(F)c(F)c2)CCCC12CCN(C1CCCC1)C2 (stereo not given)	68.1%
Cc1nc(N2CCCC2)nc2c1CN(C(=O)N1CCOCC1)CC2	-70.2%
O=C(CCc1ccc(-n2cnnn2)cc1)Nc1ccncc1	-12.1%
CCOCCOC(C)C(=O)NCc1cn2cc(Cl)ccc2n1 (stereo not given)	-73.4%
CN1CCCN(c2ccc(F)cc2CNC(=O)c2ccsc2)CC1	59.9%
CCn1cc(CN2CCCC(c3[nH]ncc3-c3ccc(C)cc3)C2)cn1 (stereo not given)	60.9%
CCN1CCn2c(C)cnc2C12CCN(C(=O)CC(C)C)CC2	-55.6%
